High-throughput results (PubChem BioAssay)
The list is not random: actives were taken first. Their share in the collection is about 21%.
VP16 counter: Gal4-VP16 reporter inhibition counter-screen; Drosophila S2 Gal4-VP16 UAS-luciferase, luminescence, 20 h; Potency, µM (top dose mostly 53.6 µM), without a hit: at the top dose activity, negative = inhibition, most hits filed as inhibitors; hit rate 3.5% among 310,000; AID 2546;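 note: Gal4-VP16 expression switched on by copper sulfate through the metallothionein promoter; potency is the fitted concentration of half-maximal effect; nearly all actives have a fitted effect of over 50% in size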
ELG1 DNA repair: blocks ELG1-dependent DNA repair in HEK293T cells; HEK293T ELG1-luciferase reporter, luminescence, 16 h; DNA damage induced by 5-fluorouridine; Potency, µM (titrated, usually from 46.1 µM), inactives show at the highest dose activity change, negative = inhibition, usual class: inhibitors; hit rate 2.3% among 330,000; note: potency is the fitted concentration of half-maximal effect; nearly all actives have a fitted effect of over 55% in size
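Luminescence from the luciferase reporter, measured 30 min after ONE-Glo reagent at room temperature, was the read-out. Beforehand, 2,000 cells per well were exposed for 16 hr at 37 °C to 5-fluorouridine together with compound or vehicle.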
DT40 TDP1 CPT: growth inhibition of DT40 Tdp1-/-;hTDP1 cells with camptothecin (screen for TDP1 inhibitors); Potency, µM (titrated, usually from 46.2 µM), for the others: at the highest dose activity change, negative = growth inhibition, most hits filed as inhibitors; hit rate 12% among 420,000; chicken DT40 Tdp1-/-;hTDP1 cells + 20 nM CPT, ATP luminescence, 48 h; note: potency is the fitted concentration of half-maximal effect; nearly all actives have a fitted effect of over 55% in size
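Chicken DT40 Tdp1-/- cells stably complemented with human TDP1 were seeded at 400 cells/well in medium containing 20 nM camptothecin, exposed to pin-transferred compounds, and grown at 37 °C for at least 48 hr. Viability was read as ATP luminescence.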
IL1B secr inh: blocks inflammasome-driven IL-1 beta release; THP-1 LPS/ATP IL-1B secretion, AlphaLISA, 16 h; stronger effect = lower value; activity change, % at 57.5 µM; hit rate 4.7% among 360,000; AID 743279; in the data active = activity change below about -50%; inconclusive = mostly about -30% to -49%
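THP-1 cells pretreated 1 hr with compounds (up to 57.5 uM final), then stimulated with LPS (250 ng/mL final) plus ATP (1.25 mM final); secreted IL-1B measured by AlphaLISA after 16 hr, decreased signal indicating inhibition.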
DT40 TDP1 no CPT: qHTS for Inhibitors of human tyrosyl-DNA phosphodiesterase 1 (TDP1): qHTS in cells in absence of CPT; Potency, µM (titrated, usually from 46.2 µM), for inactives: top-dose activity change, negative = growth inhibition, most hits filed as inhibitors; DT40 Tdp1-/- hTDP1 cells, no CPT, ATP luminescence, 48 h; AID 686978, 2013; hit rate 15% among 420,000; note: potency is the fitted concentration of half-maximal effect; nearly all actives have a fitted effect of over 55% in size
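Camptothecin absent (DMSO only). Human TDP1-complemented DT40 knockout cells, 400 cells/well, 37 °C for minimum 48 hr; ATP measured via CellTiter-Glo, 30 min dark incubation, luminescence.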
RORg inh: inhibitors of mouse ROR gamma transcriptional activity; Drosophila S2 Gal4-RORgamma UAS-luciferase reporter, 20 h; P51450; hit rate 5.4% among 310,000; AID 2551; Potency, µM (highest dose often 53.6 µM), for the others: at the top dose activity change, negative = inhibition, hits mostly inhibitors; note: potency is the fitted concentration of half-maximal effect; nearly all actives have a fitted effect of over 60% in size
Target sequence (P51450 whole entry, looked up, the tested form may be a part): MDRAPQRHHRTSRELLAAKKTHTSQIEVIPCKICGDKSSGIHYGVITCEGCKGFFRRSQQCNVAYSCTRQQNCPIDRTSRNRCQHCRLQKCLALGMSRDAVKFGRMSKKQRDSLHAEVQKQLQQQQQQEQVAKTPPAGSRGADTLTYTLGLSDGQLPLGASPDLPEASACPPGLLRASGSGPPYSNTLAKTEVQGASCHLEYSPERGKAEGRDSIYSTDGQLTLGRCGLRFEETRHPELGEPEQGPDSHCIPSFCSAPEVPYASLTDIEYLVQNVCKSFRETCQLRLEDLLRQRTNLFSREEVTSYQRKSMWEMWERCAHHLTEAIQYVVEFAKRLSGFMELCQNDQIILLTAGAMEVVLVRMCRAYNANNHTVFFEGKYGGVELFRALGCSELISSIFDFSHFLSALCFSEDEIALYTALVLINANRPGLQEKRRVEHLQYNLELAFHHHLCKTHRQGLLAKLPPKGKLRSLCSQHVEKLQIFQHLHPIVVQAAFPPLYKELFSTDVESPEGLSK
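Schneider cells (Drosophila), stable Gal4 DBD–ROR gamma + UAS-luc; 1 hr cmpd preincubation; Cu2+ induction 700 uM final; 20 hr ambient; luminescence.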
An asterisk follows results filed as active; i = inactive; ? = inconclusive; / = no result given; [ ] = another dose, or the depositor's remark. Unless noted, calls come from the whole dose curve; as a rule, active = well fitted curve in the direction sought with a large enough effect; inconclusive = small, poorly fitted or top-dose-only effect, or another doubt; inactive = no such curve, though single readings can be large; an effect the other way counts as inactive or inconclusive. % is set by controls: 0 for no effect and ±100 for the full control effect.

SMILES	VP16 counter	ELG1 DNA repair	DT40 TDP1 CPT	IL1B secr inh	DT40 TDP1 no CPT	RORg inh
COc1ccc(CCNc2oc(COc3cccc(C)c3)nc2C#N)cc1OC	/	/	?	/	23µM*	/
CC(CN1CC(=O)NC(=O)C1)N1CC(=O)NC(=O)C1 (stereo not given)	0%	/	?	1	?	-18%[10 µM]
Nc1nc(-c2ccccc2)cn1N	7.1µM*	?	?	31	?	3.2µM*
COc1cc2c(cc1OC)[C@@H]1O[C@](CCCCN3C(=O)c4ccccc4C3=O)(C2)Oc2cc(C)n(-c3ccccc3)c(=O)c21	-9%[10 µM]	/	/	/	/	30%[10 µM]
CCOC(=O)c1ccc(N2C(=O)c3n[nH]c(-c4ccco4)c3C2c2ccccc2OC)cc1 (stereo not given)	/	/	18µM*	/	6.5µM*	/
O=[N+]([O-])c1cc([N+](=O)[O-])c2oc(-c3ccccc3)c(Br)c2c1O	0%	?	?	15	8.2µM*	?
COC(=O)C1=C(C)N(CCCC(=O)O)C(=O)NC1c1cccc(Cl)c1Cl (stereo not given)	/	/	-13%	-8	1%	/
COC(=O)C[C@@H]1C=C[C@@H](NC(=O)CN(C)C)[C@@H](CO)O1	/	/	1%	19	1%	/
C=CCn1c(SCC(N)=O)nc2sc3c(c2c1=O)CCC3	?	-14%	8%	7	-9%	-37%
CC(C)(C)c1ccc(O)c(N=Cc2cc3c(cc2[N+](=O)[O-])OCO3)c1	?	?	?	49	16µM*	?
CC(C)n1c(O)c(N=NC(=O)c2ccccc2NS(=O)(=O)c2cccs2)c2ccccc21	-2%	-12%	?	27	?	-6%
O=C(Cc1ccccc1)NCC(=O)N/N=C/c1ccc([N+](=O)[O-])s1	-22%	?	23µM*	?	15µM*	-34%
CC(=O)NCCNc1nc2cc(-c3ccc4c(ccn4C)c3)sc2c(=O)n1C	/	/	?	58	-9%	/
COc1cccc(/C=C/C(=O)N(C)CC(=O)Nc2ccc(Cl)c(C(F)(F)F)c2)c1	/	-9%	?	-14	?	/
Cc1ccc(NC(=O)c2ccc3ccccc3n2)cc1S(=O)(=O)N1CCOCC1	-17%	?	?	41	15µM*	24%
Cc1cccc(NS(=O)(=O)c2ccc3c(c2)[C@H]2C=CC[C@H]2[C@@H](c2ccc(F)cc2)N3)c1	/	/	10µM*	/	10µM*	/
CCN(CC)c1ccc(C(=O)OCC(=O)Nc2cccc(S(=O)(=O)NC3=NCCCCC3)c2)cc1	21%	?	?	-7	18µM*	43%
C=CCN(c1ccccc1)S(=O)(=O)c1cccc(C(=O)N2CC(C)CC(C)C2)c1 (stereo not given)	2%	?	9.2µM*	i	3.7µM*	5%
Cc1ccc2[nH]c(O)c(N=NC(=O)C3CC3c3ccccc3)c2c1Br (stereo not given)	?	-15%	21µM*	7	23µM*	?
CCN(CC)C(=O)c1[nH]cnc1C(=O)N[C@@H](CCCCNC(=O)OC(C)(C)C)C(=O)OC(C)(C)C	4%	-1%	-3%	9	?	-26%
BrC(=C\c1ccccc1)/C=N/Nc1nc2ccccc2[nH]1	5µM*	?	18µM*	-29	?	3.2µM*
CC(/C=C/C=C(\C)C(=O)O[C@@H]1O[C@H](CO[C@@H]2O[C@H](CO)[C@@H](O)[C@H](O)[C@H]2O)[C@@H](O)[C@H](O)[C@H]1O)=C\C=C\C=C(C)\C=C\C=C(/C)C(=O)O[C@@H]1O[C@H](CO[C@@H]2O[C@H](CO)[C@@H](O)[C@H](O)[C@H]2O)[C@@H](O)[C@H](O)[C@H]1O	-7%	/	8%	/	3%	-8%[10 µM]
CC1(Cc2ccccc2OC(F)(F)F)C(=O)Nc2c(Cl)ccc(Cl)c21 (stereo not given)	/	/	16µM*	22	23µM*	/
CCCCN(C)C(=O)C1CCC(CNS(=O)(=O)c2ccc3c(c2)CC(C)N3C(=O)C2CC2)CC1 (stereo not given)	?	?	10µM*	-12	23µM*	?
O=C(CSc1nc(C(F)(F)F)cc(=O)[nH]1)Nc1ccc2c(c1)OCCO2	/	1%	-4%	16	10%	/
Cc1ccccc1NCC(=O)N/N=C/c1ccc([N+](=O)[O-])cc1	-24%	1%	-28%	-11	?	5%
CCOC(=O)C1(CCOC)CCCCC1=O (stereo not given)	/	/	5%	-1	6%	/
